# Source: PMC5540273 (PLoS ONE, 2017)
# Tested on: T1, GRK3
# T1 construct: gene ADRBK2
# Settings: concentration: 1 μM, replicates: in singlicate; n = 1
# 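Further: KINOMEscan kinase panel screen.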
row,SMILES,%Inh
1,Cn1cncc1-c1ccc2ncnc(Nc3ccc(OCc4ccccc4)cc3)c2c1 [GW320571],0%
2,Cc1cc(-c2ccc3c(c2)CC[C@@H](N[C@@H](C)c2ccccc2)C3)cnc1N.Cl [GW412617],17%
3,Fc1cccc(COc2nnc(-c3ccc4c(c3)CCO4)o2)c1,23%
4,O=C(Nc1n[nH]c2cc(-c3cccc(F)c3F)ccc12)C1CC1 [SB-733894],0%
5,COc1cc(Nc2nccc(N3CCC(NC(=O)Nc4cc(C)ccc4C)C3)n2)cc(OC)c1OC (stereo not shown) [GSK1379762],10%
6,CC(C)(C)c1ccc(C(=O)Nc2cn3cc(Cl)ccc3n2)cc1,0%
7,COc1ccc2nc(-c3cccc(C)n3)nc(Nc3ccncc3)c2c1 [GSK204919],43%
8,Cc1c(O)cccc1Nc1ccnc2ccc(C(F)(F)F)cc12.Cl [GW466413],8%
9,Cc1ccc(-c2cc(-c3c[nH]nc3-c3ccccn3)ccn2)cc1 [GW684088],74%
10,O=S(=O)(c1ccc(-c2ccnc3[nH]ccc23)cc1)N1CCCC1 [GSK846226],0%
11,Cn1ccc2ncnc(Oc3cccc(C(=O)Nc4ccccc4)c3)c21,8%
12,CCCc1ccc(S(=O)(=O)NC2CCN(c3ccnc(Nc4ccc(F)cc4)n3)C2)cc1 (stereo not shown) [GSK1379715],33%
13,O=C1NC(=O)C(N2CCc3ccccc32)=C1c1ccccc1Cl [SB-373598],0%
14,COC(=O)c1c(-c2ccccc2)c2cc(OC)ccc2c(=O)n1Cc1ccccc1,1%
15,COc1cccc(-c2cc(-c3c[nH]nc3-c3ccccn3)ccn2)c1 [GW680338],14%
16,COc1cc2ncnc(Nc3ccc4nc(-c5ccccc5)[nH]c4c3)c2cc1OC.Cl [GW282450],14%
17,COC(=O)c1c(-c2ccccc2)c2cc(C(=O)O)ccc2c(=O)n1Cc1ccccc1,3%
18,Cc1cccc(-c2nc(Nc3ccncc3)c3ccccc3n2)n1 [GW855857],0%

row,SMILES,%Inh
1,Cc1cccc(-c2nc(-c3ccc(S(C)(=O)=O)cc3)sc2-c2ccnc(NCCc3ccccc3)c2)c1,6%
2,CN(C)CCN(C)C(=O)c1cc(-c2ccncc2)c(-c2ccc(Cl)c(O)c2)o1.Cl.Cl [SB-710397],54%
3,Cc1nnc(-c2ccc3occ(-c4ccc(S(C)=O)cc4)c3c2)[nH]1 (stereo not shown),40%
4,COc1cc2nccc(Nc3ccc(NC(=O)c4ccc(C)cc4)c(O)c3)c2cc1OC.Cl [GW440132],29%
5,Cc1cccc(-c2cc(Nc3ccncc3)c3ccccc3n2)n1 [GSK223675],0%
6,Cn1ccc2ncnc(Oc3ccc(Nc4nc5ccccc5[nH]4)cc3)c21,0%
7,Cc1cc(NCC(c2ccccc2)c2ccccc2)nc(NCc2ccc(C(F)(F)F)cc2)n1 [GW497681],22%
8,Cc1cccc(-c2nc(C)cc(Nc3ccncc3)n2)n1 [GSK257997],0%
9,Cl.c1ccc(-c2n[nH]cc2-c2ccnc(-c3ccc(CN4CCOCC4)cc3)c2)nc1 [GW776245],0%
10,Cc1ccc(NC(=O)Nc2cc(C(C)(C)C)nn2-c2ccccc2)cc1 [GSK1014915],92.4%
11,CC1=C(C(=O)Nc2cc3cn[nH]c3cc2F)C(c2ccc(C(F)(F)F)cc2)CC(=O)N1 (stereo not shown) [GSK429286],73%
12,Nc1nc(-c2nccs2)c(-c2ccnc3ccccc23)s1 [GW693542],39%
13,COc1ccc(C2=C(Nc3cccc(C(=O)O)c3)C(=O)NC2=O)cc1 [SB-390765],50%
14,O=C(O)COc1ncnc2cc(-c3ccc4[nH]ncc4c3)sc12,23%
15,Cc1cccc(-c2nc(Nc3cccc(C(N)=O)c3)c3ccccc3n2)n1 [GW876019],0%
16,CC(C)(C)c1ccc(C(=O)Nc2cn3cc(-c4cccnc4)ccc3n2)cc1,0%
17,COc1ccccc1CNC(=O)c1cc(C(=O)c2ccccc2C)c[nH]1 [GSK364507],37%

# Tested on: GRK4
# Settings: concentration: 1 μM, replicates: in singlicate; n = 1
row,SMILES,%Inh
1,Cn1cncc1-c1ccc2ncnc(Nc3ccc(OCc4ccccc4)cc3)c2c1 [GW320571],0%
2,Cc1cc(-c2ccc3c(c2)CC[C@@H](N[C@@H](C)c2ccccc2)C3)cnc1N.Cl [GW412617],0%
3,Fc1cccc(COc2nnc(-c3ccc4c(c3)CCO4)o2)c1,0%
4,O=C(Nc1n[nH]c2cc(-c3cccc(F)c3F)ccc12)C1CC1 [SB-733894],0%
5,COc1cc(Nc2nccc(N3CCC(NC(=O)Nc4cc(C)ccc4C)C3)n2)cc(OC)c1OC (stereo not shown) [GSK1379762],20%
6,CC(C)(C)c1ccc(C(=O)Nc2cn3cc(Cl)ccc3n2)cc1,0%
7,COc1ccc2nc(-c3cccc(C)n3)nc(Nc3ccncc3)c2c1 [GSK204919],0%
8,Cc1c(O)cccc1Nc1ccnc2ccc(C(F)(F)F)cc12.Cl [GW466413],0%
9,Cc1ccc(-c2cc(-c3c[nH]nc3-c3ccccn3)ccn2)cc1 [GW684088],0%
10,O=S(=O)(c1ccc(-c2ccnc3[nH]ccc23)cc1)N1CCCC1 [GSK846226],0%
11,Cn1ccc2ncnc(Oc3cccc(C(=O)Nc4ccccc4)c3)c21,3%
12,CCCc1ccc(S(=O)(=O)NC2CCN(c3ccnc(Nc4ccc(F)cc4)n3)C2)cc1 (stereo not shown) [GSK1379715],0%
13,O=C1NC(=O)C(N2CCc3ccccc32)=C1c1ccccc1Cl [SB-373598],24%
14,COC(=O)c1c(-c2ccccc2)c2cc(OC)ccc2c(=O)n1Cc1ccccc1,0%
15,COc1cccc(-c2cc(-c3c[nH]nc3-c3ccccn3)ccn2)c1 [GW680338],0%
16,COc1cc2ncnc(Nc3ccc4nc(-c5ccccc5)[nH]c4c3)c2cc1OC.Cl [GW282450],11%
17,COC(=O)c1c(-c2ccccc2)c2cc(C(=O)O)ccc2c(=O)n1Cc1ccccc1,23%
18,Cc1cccc(-c2nc(Nc3ccncc3)c3ccccc3n2)n1 [GW855857],0%

row,SMILES,%Inh
1,Cc1cccc(-c2nc(-c3ccc(S(C)(=O)=O)cc3)sc2-c2ccnc(NCCc3ccccc3)c2)c1,0%
2,CN(C)CCN(C)C(=O)c1cc(-c2ccncc2)c(-c2ccc(Cl)c(O)c2)o1.Cl.Cl [SB-710397],0%
3,Cc1nnc(-c2ccc3occ(-c4ccc(S(C)=O)cc4)c3c2)[nH]1 (stereo not shown),11%
4,COc1cc2nccc(Nc3ccc(NC(=O)c4ccc(C)cc4)c(O)c3)c2cc1OC.Cl [GW440132],0%
5,Cc1cccc(-c2cc(Nc3ccncc3)c3ccccc3n2)n1 [GSK223675],0%
6,Cn1ccc2ncnc(Oc3ccc(Nc4nc5ccccc5[nH]4)cc3)c21,9%
7,Cc1cc(NCC(c2ccccc2)c2ccccc2)nc(NCc2ccc(C(F)(F)F)cc2)n1 [GW497681],0%
8,Cc1cccc(-c2nc(C)cc(Nc3ccncc3)n2)n1 [GSK257997],0%
9,Cl.c1ccc(-c2n[nH]cc2-c2ccnc(-c3ccc(CN4CCOCC4)cc3)c2)nc1 [GW776245],31%
10,Cc1ccc(NC(=O)Nc2cc(C(C)(C)C)nn2-c2ccccc2)cc1 [GSK1014915],7%
11,CC1=C(C(=O)Nc2cc3cn[nH]c3cc2F)C(c2ccc(C(F)(F)F)cc2)CC(=O)N1 (stereo not shown) [GSK429286],10%
12,Nc1nc(-c2nccs2)c(-c2ccnc3ccccc23)s1 [GW693542],21%
13,COc1ccc(C2=C(Nc3cccc(C(=O)O)c3)C(=O)NC2=O)cc1 [SB-390765],14%
14,O=C(O)COc1ncnc2cc(-c3ccc4[nH]ncc4c3)sc12,0%
15,Cc1cccc(-c2nc(Nc3cccc(C(N)=O)c3)c3ccccc3n2)n1 [GW876019],0%
16,CC(C)(C)c1ccc(C(=O)Nc2cn3cc(-c4cccnc4)ccc3n2)cc1,0%
17,COc1ccccc1CNC(=O)c1cc(C(=O)c2ccccc2C)c[nH]1 [GSK364507],0%
